For eight compounds, growth results are on record in PubChem BioAssay (NCI).

Test systems include NCI-H23 lung; NCI-H226 lung; NCI-H322M lung; HOP-62 NSCLC; NCI-H460 lung; NCI-H522 lung; A549/ATCC NSCLC; 786-0 renal; COLO 205 colon; DU-145 prostate; K-562 leukemia; MALME-3M melanoma; MDA-MB-231 breast; RXF 393 renal; SF-268 CNS; SF-295 CNS; SF-539 CNS; UACC-257 melanoma; M14 melanoma; HOP-92 NSCLC.
Holding throughout (test): NCI-60 one-dose screen, 48 h (100 = growth as untreated, 0 = no growth, -100 = all killed)
Common to all, as to details: 10 µM unless noted

Structures are written as SMILES. “And” between values parts separate entries of the source, which are not always exact repeats. Identical values can stand only once. This is part of a sample that, as a whole, favours compounds with a hit. Of some 83,000 tested, about 20% had one in any assay.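 Plates (96-well) were seeded with cells, treated with compound at one concentration, and incubated for 48 hours before percent growth was determined.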 The source made the active and inactive calls. The calls were made as follows: active = growth percent below 10; inactive = the rest.

For `CN1CCc2cc3c(cc2C1O)OCO3` (centres undefined), the growth with NCI-H23 lung is 109% (inactive); with NCI-H226 lung, 36% (inactive) and 105% (inactive); in the assay with NCI-H322M lung, 127% (inactive) and 98.7% (inactive); in the assay on HOP-62 NSCLC it was 103% (inactive) and 99.1% (inactive); in the assay with NCI-H460 lung it was -48.6% (active) and 107% (inactive); in the assay with NCI-H522 lung, -63.4% (active) and 109% (inactive). Besides, the growth in the assay with A549/ATCC NSCLC is 96.2% (inactive) and 106% (inactive); in the assay on 786-0 renal, 100% (inactive) and 91.9% (inactive); in the assay with COLO 205 colon, 92.9% (inactive) and 111% (inactive); in the assay on DU-145 prostate it was 101% (inactive) and 103% (inactive); with K-562 leukemia, 96.7% (inactive); with MALME-3M melanoma, 31% (inactive) and 88.7% (inactive). Further, the growth was 97.6% (inactive) and 111% (inactive) in the assay with MDA-MB-231 breast; 87.8% (inactive) and 114% (inactive) in the assay with RXF 393 renal; 83.2% (inactive) and 101% (inactive) with SF-268 CNS; 86.7% (inactive) and 94.8% (inactive) in the assay on SF-295 CNS; 33.5% (inactive) and 93% (inactive) in the assay on SF-539 CNS; 99.2% (inactive) and 111% (inactive) in the assay with UACC-257 melanoma. The growth with M14 melanoma is 102% (inactive) and 99% (inactive).
Turning to `OCCN=Cc1c[nH]c2ccccc12`, the growth was 91.6% (inactive) in the assay on NCI-H23 lung; 83.5% (inactive) in the assay with NCI-H226 lung; 102% (inactive) in the assay with NCI-H322M lung; 85.1% (inactive) with HOP-62 NSCLC; 103% (inactive) in the assay with NCI-H460 lung; 95.2% (inactive) with NCI-H522 lung. Besides, the growth in the assay with A549/ATCC NSCLC is 95.2% (inactive); in the assay with 786-0 renal, 95.7% (inactive); with COLO 205 colon, 112% (inactive); in the assay on DU-145 prostate, 114% (inactive); in the assay with MALME-3M melanoma, 104% (inactive); in the assay on MDA-MB-231 breast, 68.6% (inactive). The growth in the assay with RXF 393 renal was 118% (inactive); in the assay on SF-268 CNS, 107% (inactive); with SF-295 CNS, 89.9% (inactive); with SF-539 CNS, 99.4% (inactive); in the assay on UACC-257 melanoma it was 110% (inactive); in the assay with M14 melanoma, 97.3% (inactive).
With `COc1ccc(N)cc1N`, the growth in the assay on NCI-H23 lung was 96.8% (inactive); with NCI-H226 lung, 103% (inactive); in the assay with NCI-H322M lung, 96.1% (inactive); in the assay on HOP-62 NSCLC, 95.5% (inactive); with NCI-H460 lung, 107% (inactive); in the assay with HOP-92 NSCLC, 85.7% (inactive). Further, the growth in the assay with A549/ATCC NSCLC was 118% (inactive); with 786-0 renal, 102% (inactive); in the assay with COLO 205 colon it was 121% (inactive); with DU-145 prostate, 120% (inactive); with K-562 leukemia, 115% (inactive); in the assay on MALME-3M melanoma it was 117% (inactive). Further, the growth in the assay on MDA-MB-231 breast was 99% (inactive); in the assay on SF-268 CNS, 128% (inactive); with SF-295 CNS it was 105% (inactive); with SF-539 CNS it was 92.8% (inactive); in the assay with M14 melanoma, 111% (inactive).
On to `O=C(CBr)OCCOC(=O)CBr`, for which the growth in the assay with NCI-H23 lung was 84.7% (inactive); in the assay on NCI-H226 lung it was 109% (inactive); in the assay with NCI-H322M lung, 97.7% (inactive); in the assay on HOP-62 NSCLC, 109% (inactive); with HOP-92 NSCLC, 114% (inactive); in the assay with NCI-H522 lung it was -74.6% (active). Also, the growth in the assay on A549/ATCC NSCLC is 92.8% (inactive); in the assay on 786-0 renal it was 24.4% (inactive); in the assay on COLO 205 colon, 104% (inactive); in the assay on DU-145 prostate, 84.2% (inactive); with K-562 leukemia, 62.5% (inactive); in the assay on MALME-3M melanoma it was 76.3% (inactive). The growth with MDA-MB-231 breast was 80.6% (inactive); with RXF 393 renal, -7.57% (active); with SF-268 CNS, 89.9% (inactive); with SF-295 CNS, 104% (inactive); in the assay with SF-539 CNS, 112% (inactive); in the assay with UACC-257 melanoma it was 83.1% (inactive). Besides, in the assay with M14 melanoma, the growth is 81% (inactive).
On to `CCOP(=O)(OCC)C(=O)N(CC)CC`, for which the growth was 105% (inactive) with NCI-H23 lung; 94.3% (inactive) in the assay with NCI-H226 lung; 105% (inactive) in the assay on NCI-H322M lung; 99.9% (inactive) with HOP-62 NSCLC; 103% (inactive) in the assay with NCI-H460 lung; 91.7% (inactive) in the assay with NCI-H522 lung. Besides, the growth in the assay with A549/ATCC NSCLC is 98.4% (inactive); with 786-0 renal, 98% (inactive); in the assay on COLO 205 colon it was 118% (inactive); with DU-145 prostate, 107% (inactive); with K-562 leukemia, 121% (inactive); in the assay on MALME-3M melanoma it was 108% (inactive). The growth is 99.8% (inactive) in the assay with MDA-MB-231 breast; 101% (inactive) in the assay on RXF 393 renal; 101% (inactive) with SF-268 CNS; 98.8% (inactive) in the assay with SF-295 CNS; 113% (inactive) with SF-539 CNS; 88.4% (inactive) with UACC-257 melanoma. Besides, the growth with M14 melanoma was 101% (inactive).
Consider `O=C(O)C(F)F`, for which the growth is 107% (inactive) with NCI-H23 lung; 89.9% (inactive) with NCI-H226 lung; 114% (inactive) in the assay on NCI-H322M lung; 86.9% (inactive) in the assay on HOP-62 NSCLC; 107% (inactive) in the assay on HOP-92 NSCLC; 101% (inactive) with NCI-H522 lung. In addition, the growth was 106% (inactive) in the assay with 786-0 renal; 105% (inactive) in the assay with COLO 205 colon; 107% (inactive) in the assay on DU-145 prostate; 92.4% (inactive) with K-562 leukemia; 102% (inactive) in the assay with MALME-3M melanoma; 98.9% (inactive) in the assay with MDA-MB-231 breast. Besides, the growth in the assay on RXF 393 renal is 97.1% (inactive); in the assay with SF-268 CNS, 98.9% (inactive); with SF-295 CNS, 101% (inactive); in the assay on SF-539 CNS, 97.1% (inactive); with M14 melanoma, 107% (inactive).
Take `O=[N+]([O-])c1ccc(CI)cc1`: the growth with NCI-H23 lung is 101% (inactive); with NCI-H226 lung it was 94.6% (inactive); in the assay with NCI-H322M lung it was 106% (inactive); in the assay on NCI-H460 lung, 101% (inactive); in the assay on A549/ATCC NSCLC, 101% (inactive); with 786-0 renal it was 94% (inactive). Further, the growth in the assay on COLO 205 colon is 88.8% (inactive); with DU-145 prostate it was 105% (inactive); in the assay on K-562 leukemia it was 12.3% (inactive); in the assay on MALME-3M melanoma, 85.6% (inactive); in the assay on MDA-MB-231 breast, 102% (inactive); in the assay on SF-268 CNS, 84% (inactive). Also, the growth in the assay on SF-295 CNS is 110% (inactive); in the assay on SF-539 CNS, 56.9% (inactive); in the assay on UACC-257 melanoma it was 80.9% (inactive); in the assay on M14 melanoma it was 71.6% (inactive).
With `O=NN(c1ccccc1)c1ccccc1`, the growth in the assay on NCI-H23 lung is 98.3% (inactive); with NCI-H226 lung it was 95% (inactive); in the assay with NCI-H322M lung, 94.1% (inactive); in the assay on NCI-H460 lung it was 102% (inactive); in the assay on HOP-92 NSCLC, 88.1% (inactive); with NCI-H522 lung it was 105% (inactive). Moreover, the growth in the assay with A549/ATCC NSCLC is 96% (inactive); in the assay with 786-0 renal, 105% (inactive); in the assay with COLO 205 colon, 110% (inactive); in the assay on DU-145 prostate it was 103% (inactive); with K-562 leukemia, 113% (inactive); in the assay on MALME-3M melanoma, 86.2% (inactive). Besides, the growth in the assay on MDA-MB-231 breast was 98.9% (inactive); in the assay on RXF 393 renal it was 98.3% (inactive); in the assay with SF-268 CNS, 100% (inactive); with SF-295 CNS, 102% (inactive); in the assay on SF-539 CNS, 106% (inactive); in the assay on UACC-257 melanoma, 96% (inactive). Further, the growth in the assay on M14 melanoma was 106% (inactive).
